This is a sample that favours compounds with a hit; in the whole collection about 3% have one here.
JMJD2E inh = JMJD2E (human) inhibition; B2RXH2; JMJD2E catalytic domain, FDH-coupled NADH fluorescence (FDH is formaldehyde dehydrogenase); AID 2147; hit rate 1.6% among 230,000; Potency, µM (top dose mostly 57.1 µM), for the others: at the top dose activity change, negative = inhibition, hits mostly inhibitors; active means well fitted inhibition curve with a large enough effect, not every such curve was filed as active; inconclusive means small, poorly fitted or top-dose-only effect, or another doubt; inactive means no such curve, though single readings can be large or run the other way;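 further: potency means the concentration at half of the fitted maximal effect; 0% = wells with enzyme and -100% = buffer wells without enzyme; nearly all actives have a fitted effect of over 50% in size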
Target sequence (B2RXH2 1-337 limits assumed): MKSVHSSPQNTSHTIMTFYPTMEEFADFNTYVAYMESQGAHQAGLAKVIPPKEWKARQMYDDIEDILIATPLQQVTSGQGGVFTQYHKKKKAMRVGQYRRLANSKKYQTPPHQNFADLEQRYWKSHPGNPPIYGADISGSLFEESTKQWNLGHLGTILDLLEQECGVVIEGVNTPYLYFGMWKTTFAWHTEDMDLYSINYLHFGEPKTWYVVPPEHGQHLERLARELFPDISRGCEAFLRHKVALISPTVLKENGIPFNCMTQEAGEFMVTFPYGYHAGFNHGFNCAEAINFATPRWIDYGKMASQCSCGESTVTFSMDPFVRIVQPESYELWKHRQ
Coupling enz = counter-screen for Giardia aldolase inhibitors: coupling enzyme system | coupling enzyme system counterscreen, AmpLite Red fluorescence | activity change, negative = inhibition, % at 58.2 µM, hits read low | hit rate 0.67% among 290,000; in the data active means activity change below about -30%
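Counterscreen of the coupled detection system alone, without aldolase: glyceraldehyde-3-phosphate coupling enzymes plus AmpLite Red readout. Compounds at 57.5 uM final, 10 min RT preincubation, 20 min RT reaction, fluorescence 525/598 nm.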
Tau fibril FP = inhibitors of human tau fibril formation; Potency, µM (highest dose often 57.7 µM), inactives show at the highest dose activity, negative = inhibition, most hits filed as inhibitors; P10636; K18 P301L tau heparin fibrillization, Alexa594 FP, 6 h; hit rate 0.39% among 280,000; further: potency means the concentration at half of the fitted maximal effect; nearly all actives have a fitted effect of over 55% in size
Target sequence (P10636 561-689 P618L limits assumed): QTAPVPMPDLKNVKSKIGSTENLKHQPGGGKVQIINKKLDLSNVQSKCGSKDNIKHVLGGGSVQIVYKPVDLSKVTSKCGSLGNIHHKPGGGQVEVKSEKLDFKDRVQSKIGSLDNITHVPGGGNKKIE
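Human tau K18 […] P301L fragment, 15 uM unlabeled plus 0.24 uM Alexa 594-labeled tau (final), with compound and 20 uM heparin in 100 mM sodium acetate pH 7; 6 hr at 37 C, then Alexa 594 FP read.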
Tau fibril ThT = tau fibrillization inhibition (ThT binding); P10636; Potency, µM (doses to about 57.4 µM), for inactives: top-dose activity, negative = inhibition, hits mostly inhibitors; hit rate 2.1% among 270,000; recombinant tau K18 P301L, heparin-induced fibrillization, ThT fluorescence; AID 1460; further: potency means the concentration at half of the fitted maximal effect; nearly all actives have a fitted effect of over 55% in size
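Heparin-induced (20 uM) aggregation of recombinant human K18 P301L tau, 15 uM unlabeled with 0.24 uM labeled, pH 7 acetate buffer, 6 hr at 37 C with compound. Fibrils quantified by 30 uM ThT fluorescence after 1 hr ambient incubation.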
Tau fluor counter = counter-screen for tau fibril formation inhibitors. tau K18 P301L (four-repeat tau fragment) Alexa594 fluorescence, heparin fibrillization. Potency, µM (series often up to 57.7 µM), for the others: at the highest dose activity change, negative = decrease. hit rate 0.93% among 280,000. AID 1463; further: potency means the concentration at half of the fitted maximal effect; nearly all actives have a fitted effect of over 55% in size
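Human K18 P301L tau (15 uM unlabeled plus 0.24 uM Alexa 594-labeled, final) in 100 mM sodium acetate pH 7 was mixed with compound and 20 uM heparin and incubated 6 hr at 37 C.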
An asterisk follows results filed as active; ? = inconclusive; / = no result given; [ ] = another dose, or the depositor's remark. Unless noted, the call rests on the fitted dose curve; in most records, active means well fitted curve in the direction sought with a large enough effect; inconclusive means small, poorly fitted or top-dose-only effect, or another doubt; inactive means no such curve, though single readings can be large; an effect the other way counts as inactive or inconclusive. Unless noted, on the % scale 0 is the no-effect control and ±100 the full control effect.

SMILES | JMJD2E inh | Coupling enz | Tau fibril FP | Tau fibril ThT | Tau fluor counter
C=C[C@@H]1[C@@H](C)[C@H](C)C(=O)C([C@H](O)C(C)C)[C@@H]1C (some centres not stated) | / | -3 | / | / | /
CN(C)C1CCN(CCCOc2ccc(-c3ccc(C#N)cc3)cc2)C1 (configuration not stated) | / | 1 | / | / | /
COc1cc(OC)nc(-n2ncc(Br)c(Br)c2=O)n1 | -2% | -2 | ? | 10µM* | -13%
COC(=O)c1cccc(NC(=O)Nc2ccc(Cl)c(Cl)c2)c1 | 15% | 0 | 13µM* | ? | ?
O=C1NN(c2ccc(F)cc2)C(=O)/C1=C\C=C\c1ccco1 | ? | 4 | ? | 13µM* | ?
CCc1ccccc1NC(=O)c1nnn(Cc2ccc(Cl)cc2)c1N | / | / | ? | 12% | -27%
COc1ccc(Nc2c(-c3ccc(C)cc3)nc3cnccn23)cc1 | -8% | -1 | 16% | -17% | ?
O=C(N/N=C\c1ccc(-c2ccccc2[N+](=O)[O-])o1)C1COc2ccccc2O1 (configuration not stated) | -1% | -2 | ? | 13µM* | ?
CC(=O)c1ccc(NC(=S)NCCc2cccc(Cl)c2)cc1 | 3% | 1 | 25µM* | 3% | ?
Oc1ccc(/C=N/n2c(-c3ccco3)csc2=Nc2cccnc2)c(O)c1 | -14% | -2 | -2% | ? | ?
COc1ccc(-c2nnc3n2N=C(c2ccccc2OC)CS3)cc1 | / | 0 | / | / | /
COc1ccc2c(c1)-c1nc(N)sc1CC2 | ? | -13 | ? | 32µM* | ?
CC1(C)Oc2cc3c(cc2O1)OC(C)(C)O3 | / | 0 | 5%[11.6 µM] | 1%[11.5 µM] | 2%[11.6 µM]
CCOC(=O)c1ccc(N/N=C/c2cc(Br)cc([N+](=O)[O-])c2O)cc1 | 5% | 4 | -6% | 0.45µM* | 0.71µM*[quencher]
COc1ccc(NC(=O)c2c(NCc3sccc3C)sc3c2CCCCC3)c(OC)c1 | / | / | ? | 28µM* | ?
COC(=O)c1cccc(-n2c(CCC(=O)O)ccc2-c2cccs2)c1 | 25µM* | 9 | 2% | ? | -16%
CC1=NN(c2nc(-c3ccccc3)cs2)C(=O)C1N=Nc1ccccc1 (configuration not stated) | -2% | -2 | 2% | 2.2µM* | ?
CC(=O)C1=C(O)C(=O)N(C)C1c1ccccc1[N+](=O)[O-] (configuration not stated) | ? | -13 | ? | 16µM* | -14%
O=C(Nc1ccc2nc3ccccc3nc2c1)c1ccc(Br)cc1 | 0% | -39* | 3% | ? | -14%
O=C(N/N=C/c1c[nH]c2ccccc12)C1CC1(c1ccccc1)c1ccccc1 (configuration not stated) | -12% | 0 | -3% | -11% | 7.1µM*[quencher]
Clc1ccc(Nc2c(-c3ccccc3Cl)nc3ccc(Cl)cn23)cc1 | / | / | 6% | 0% | -20%
Cc1ncc(CO)c2c1OC(C)(C)OC2 | 1% | 8 | 5% | -1% | 4%
CCCCn1c(N)c(-c2nc3ccccc3o2)c2c([N+](=O)[O-])nn(CC)c(=O)c21 | 0% | -1 | 15% | -10% | -13%
O=S(=O)(Nc1cccc2cccnc12)c1ccc(Br)cc1 | / | -17 | / | / | /
COc1ccc(C)cc1-n1c(SCC(=O)NCc2ccco2)nc2c([nH]c3ccccc32)c1=O | / | / | -1% | -5% | -22%
O=C(Nc1ccc(-c2nc3ccccc3[nH]2)cc1)c1ccc2c(c1)OCO2 | ? | / | 6% | ? | -24%
COc1ccc(Br)cc1C1C(C(=O)Nc2ccc(C)cc2C)=C(C)Nc2ncnn21 (configuration not stated) | / | / | -1% | -14% | -15%

Assay outcomes deposited in PubChem by National Center for Advancing Translational Sciences (NCATS).
